The assay addresses T1, ELF5 (Homo sapiens, UniProt Q9UKW6-2 1-255).
T1 sequence: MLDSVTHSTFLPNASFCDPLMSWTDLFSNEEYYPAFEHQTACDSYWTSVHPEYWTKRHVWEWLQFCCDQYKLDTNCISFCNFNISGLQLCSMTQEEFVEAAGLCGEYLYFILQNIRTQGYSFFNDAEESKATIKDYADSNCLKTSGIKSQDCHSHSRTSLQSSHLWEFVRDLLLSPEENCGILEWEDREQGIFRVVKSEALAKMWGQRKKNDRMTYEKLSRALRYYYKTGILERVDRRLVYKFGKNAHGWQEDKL
In words: DAPPL (digital affinity profiling via proximity ligation, sequencing); 10 mM Tris-HCl pH 7.5, 50 mM NaCl, 1 mM DTT, 4% glycerol, room temperature, 30 min; GST-TFs on glutathione beads, 16-mer random dsDNA library, 0.1% formaldehyde crosslink after washing; high values mean tight binding. Conditions: protein: recombinant; tags: N-terminal GST; dsDNA, one strand shown. The method, boiled down:
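Pools of DNA-barcoded human transcription factors, expressed in yeast as GST fusions on glutathione beads and combined with a tag-only sample, were incubated with 200 nmole of a 16-mer random double-stranded DNA library. Incubation took 30 min at room temperature in Tris/NaCl/DTT/glycerol buffer and was followed by washing, 0.1% formaldehyde crosslinking, proximity ligation (BsaI/T4 ligase, 1 h, 37 °C), PCR amplification and sequencing on an Illumina NextSeq500. Binding signal is the ratio of a hexamer's read frequency for a factor to its frequency for the tag-only sample.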
With GCTCTA, the binding signal is 1.14 fold enrichment (6-mer frequency, TF over GST control).

As for TCCGGT, the binding signal is 4.56 fold enrichment (6-mer frequency, TF over GST control).

For ATTTTG, the binding signal is 1.2 fold enrichment (6-mer frequency, TF over GST control).

In the case of CCCCTC, the binding signal is 1.24 fold enrichment (6-mer frequency, TF over GST control).

In the case of ATGTTA, the binding signal was 1.21 fold enrichment (6-mer frequency, TF over GST control).

Regarding TTGGTG, the binding signal was 1.27 fold enrichment (6-mer frequency, TF over GST control).

Consider TCCTCC, for which the binding signal was 2.04 fold enrichment (6-mer frequency, TF over GST control).

As for TTTCGA, the binding signal is 1.42 fold enrichment (6-mer frequency, TF over GST control).

CAAAAA: the binding signal was 1.07 fold enrichment (6-mer frequency, TF over GST control).

Turning to TGCTTC, the binding signal is 2.66 fold enrichment (6-mer frequency, TF over GST control).

Turning to TCACTC, the binding signal is 1.1 fold enrichment (6-mer frequency, TF over GST control).

For ATACAA, the binding signal was 1.08 fold enrichment (6-mer frequency, TF over GST control).

In the case of TTTTGG, the binding signal is 1.34 fold enrichment (6-mer frequency, TF over GST control).

TAACTG: the binding signal was 1.16 fold enrichment (6-mer frequency, TF over GST control).

Turning to CAATCT, the binding signal is 1.16 fold enrichment (6-mer frequency, TF over GST control).

With ATTATT, the binding signal is 1.15 fold enrichment (6-mer frequency, TF over GST control).

As for AGTGCT, the binding signal is 1.48 fold enrichment (6-mer frequency, TF over GST control).

In the case of TGGATG, the binding signal is 1.45 fold enrichment (6-mer frequency, TF over GST control).

For the sequence TAATCT, the binding signal is 1.46 fold enrichment (6-mer frequency, TF over GST control).

As for TGCTCC, the binding signal was 1.37 fold enrichment (6-mer frequency, TF over GST control).

CTGGTT: the binding signal was 1.38 fold enrichment (6-mer frequency, TF over GST control).

For AATTAC, the binding signal is 1.33 fold enrichment (6-mer frequency, TF over GST control).

As for TTAAGG, the binding signal is 1.26 fold enrichment (6-mer frequency, TF over GST control).

Turning to ACTACG, the binding signal is 1.33 fold enrichment (6-mer frequency, TF over GST control).

On to CTATGC, for which the binding signal was 1.33 fold enrichment (6-mer frequency, TF over GST control).

Take TCATCC: the binding signal is 1.6 fold enrichment (6-mer frequency, TF over GST control).

Regarding GTATCT, the binding signal is 1.18 fold enrichment (6-mer frequency, TF over GST control).

For TCATTT, the binding signal is 1.32 fold enrichment (6-mer frequency, TF over GST control).

Regarding CTCTCT, the binding signal was 1.41 fold enrichment (6-mer frequency, TF over GST control).

Regarding AAGTTA, the binding signal is 1.21 fold enrichment (6-mer frequency, TF over GST control).

Take ATCACC: the binding signal was 1.01 fold enrichment (6-mer frequency, TF over GST control).

Regarding ATCCTT, the binding signal was 2.26 fold enrichment (6-mer frequency, TF over GST control).

For the sequence GGTATT, the binding signal is 1.16 fold enrichment (6-mer frequency, TF over GST control).

Take CATATA: the binding signal is 1.01 fold enrichment (6-mer frequency, TF over GST control).

For the sequence TACCTC, the binding signal is 1.29 fold enrichment (6-mer frequency, TF over GST control).

On to ACGAAT, for which the binding signal was 1.11 fold enrichment (6-mer frequency, TF over GST control).

In the case of AATTGC, the binding signal is 1.38 fold enrichment (6-mer frequency, TF over GST control).

Take TTAAAG: the binding signal is 1.13 fold enrichment (6-mer frequency, TF over GST control).

Take CTATTC: the binding signal is 1.29 fold enrichment (6-mer frequency, TF over GST control).

As to TTTTGT, the binding signal was 1.33 fold enrichment (6-mer frequency, TF over GST control).

Source of the values: article PMC7862700, “An all-to-all approach to the identification of sequence-specific readers for epigenetic DNA modifications on cytosine”.
